TDP1 cell noCPT – qHTS for Inhibitors of human tyrosyl-DNA phosphodiesterase 1 (TDP1): qHTS in cells in absence of CPT | DT40 Tdp1-/- hTDP1 cells, no CPT, ATP luminescence, 48 h | Potency, µM (top dose mostly 46.2 µM), without a hit: at the highest dose activity change, negative = growth inhibition, most hits filed as inhibitors | actives 15% (n = 420,000); note: potency is the fitted concentration of half-maximal effect; nearly all actives have a fitted effect of over 55% in size
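Growth kinetics read by CellTiter-Glo luminescence after ≥48 hr at 37 °C. Cells: DT40 Tdp1-/- stably carrying human TDP1, 400 per well, compound exposure in the absence of CPT (DMSO vehicle).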
ELG1 repair inh – qHTS screen for small molecules that inhibit ELG1-dependent DNA repair in human embryonic kidney (HEK293T) cells expressing luciferase-tagged ELG1. HEK293T ELG1-luciferase reporter, luminescence, 16 h; DNA damage induced by 5-fluorouridine. Potency, µM (series often up to 46.1 µM), without a hit: at the highest dose activity change, negative = inhibition, actives largely listed as inhibitors. actives 2.3% (n = 330,000); note: potency is the fitted concentration of half-maximal effect; nearly all actives have a fitted effect of over 55% in size
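Cells (2,000 per well) received 5-fluorouridine plus test compound or DMSO and were incubated 16 hr at 37 °C, 5% CO2. Luciferase activity was read by luminescence 30 min after ONE-Glo addition; signal suppression marked inhibition of damage-induced ELG1 function.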
TDP1 cell CPT – qHTS for Inhibitors of human tyrosyl-DNA phosphodiesterase 1 (TDP1): qHTS in cells in presence of CPT | chicken DT40 Tdp1-/-;hTDP1 cells + 20 nM CPT, ATP luminescence, 48 h | Potency, µM (titrated, usually from 46.2 µM), inactives show at the top dose activity change, negative = growth inhibition, hits mostly inhibitors | actives 12% (n = 420,000); note: potency is the fitted concentration of half-maximal effect; nearly all actives have a fitted effect of over 55% in size
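Cell growth measured by CellTiter-Glo luminescence after a minimum 48 h, 37 C compound exposure with 20 nM CPT in Tdp1-knockout DT40 cells stably expressing hTDP1, seeded 400/well; qHTS titration format.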
HT1080NT lethal – qHTS for induction of synthetic lethality in tumor cells producing 2HG: qHTS for the HT-1080-NT fibrosarcoma cell line. HT-1080-NT fibrosarcoma viability, CellTiter-Glo ATP luminescence, 48 h. Potency, µM (titrated, usually from 46.1 µM), inactives show at the highest dose activity, negative = less viability, usual class: cytotoxic. actives 1.6% (n = 360,000). AID 686970, 2013;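 note: NT is the 2HG producing partner of a matched IDH1 knockdown line; potency is the fitted concentration of half-maximal effect; 0% = DMSO-treated cells and -100% = media-only wells without cells; nearly all actives have a fitted effect of over 55% in size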
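Compounds were tested in concentration-response format on HT-1080-NT cells for 48 hours at 37 degrees C. Cell viability came from CellTiter-Glo luminescence; curves were classified by r2, response magnitude and activity.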
IL1B secr inh – qHTS for Inhibitors of Inflammasome Signaling: IL-1-beta AlphaLISA Primary Screen; THP-1 LPS/ATP IL-1B secretion, AlphaLISA, 16 h; stronger effect = lower value; activity change, % at 57.5 µM; actives 4.7% (n = 360,000); in the data active = activity change below about -50%; inconclusive = mostly about -30% to -49%
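Secreted IL-1B measured by AlphaLISA bead assay after 16 h compound exposure of THP-1 cells; compounds (final up to 57.5 uM) added 1 h before LPS (250 ng/mL) and ATP (1.25 mM) stimulation; lower signal means less secretion.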
HT1080 IDH1KD tx – qHTS for induction of synthetic lethality in tumor cells producing 2HG: qHTS for the HT-1080-IDH1KD cell line; HT-1080 IDH1 knockdown viability, ATP luminescence, 48 h; actives 2% (n = 360,000); Potency, µM (doses to about 46.1 µM), for the others: at the top dose activity, negative = toxicity, most hits filed as cytotoxic;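 note: potency is the fitted concentration of half-maximal effect; 0% = DMSO wells and -100% = cell-free medium wells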
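Cytotoxicity counter-line: IDH1KD HT-1080, 48 h, CellTiter-Glo. Curves classed by r2, magnitude and activity.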
An asterisk follows results filed as active; u = inconclusive; x = no result shown; [ ] = another dose, or the depositor's remark. Shown are actives, neighbours in structure and some others; about 19% of the full set was active somewhere. Unless noted, calls come from the whole dose curve; as a rule, active = well fitted curve in the direction sought with a large enough effect; inconclusive = small, poorly fitted or top-dose-only effect, or another doubt; inactive = no such curve, though single readings can be large; an effect the other way counts as inactive or inconclusive. Unless noted, % is set by controls: 0 for no effect and ±100 for the full control effect.

SMILES	TDP1 cell noCPT	ELG1 repair inh	TDP1 cell CPT	HT1080NT lethal	IL1B secr inh	HT1080 IDH1KD tx
CN(C(=O)c1cc2c(=O)oc3ccccc3c2s1)c1ccc(F)cc1	-18.5%	x	-2.8%	x	x	x
CCCOc1ccccc1OCC(=O)Nc1cccc(S(=O)(=O)NC2=NCCC2)c1	14.6µM*	-12.2%	u	-1.4%	-8.8	-2.4%
Cc1ccc(CCNS(=O)(=O)c2ccc3c(c2)C(C(C)C)C(=O)N3)cc1 (centres undefined)	20.6µM*	x	u	x	x	x
COCCCNC(=O)c1ccc(Cn2c(=O)c3ccccc3n(CC(=O)NCCc3ccc(OC)c(OC)c3)c2=O)cc1	18.4µM*	-14.1%	23.1µM*	-9.8%	-4.7	2.5%
Cn1c(=O)c(CCc2ccccc2)nc2cnc(OCc3ccccc3)nc21	-7.1%	x	11.6%	x	x	x
CCCCNC(=O)c1ccc2c(c1)N=C(CC)c1ccccc1S2	4.61µM*	x	4.11µM*	x	x	x
O=C(NCC1CCCCC1)c1cc2ccccc2cc1O	u	u	20.6µM*	u	-87.9*	u
COc1ccc(C(CNC(=O)c2ccc(F)cc2)N2CCCC2)cc1 (centres undefined)	-29.2%	x	-27.7%	x	x	x
O=C(Nc1cccc(NC(=O)c2ccco2)c1)c1cccc(Br)c1	u	-5.4%	-28.8%	u	-60.8*	-26.3%
CC(=O)Nc1cc[n+](CC(=O)c2ccc(Cl)cc2)cc1	-10.7%	-13.2%	7.9%	7.8%	-0.1	7.4%
O=C1C(Br)=Cc2cccc3cccc1c23	-6.4%	u	10.5%	2.0%	-75.0*	-1.4%
COc1cc(/C=C2\SC(=S)N(NC(=O)c3cccc(O)c3)C2=O)ccc1O	23.1µM*	-1.8%	16.4µM*	-19.2%	-8.0	-23.6%
O=C(c1cnsn1)N1CCC(CO)(Cc2ccc(Cl)cc2)CC1	u	-7.3%	4.2%	2.7%	-13.7	2.5%
FC(F)Sc1ccc(NC(=S)NCC2CCCCC2)cc1	u	4.6%	u	u	-92.0*	u
O=c1[nH]c(=S)[nH]c2c1C(c1cccc(C(F)(F)F)c1)OC(CCc1ccccc1)C2 (centres undefined)	u	x	u	u	3.8	u
O=C(NCCNC1CCC(c2ccccc2)CC1)c1ccc(F)cc1 (centres undefined)	u	-15.1%	u	20.6µM*	-69.9*	u
CC(C)OCCCN1C(=O)c2[nH]nc(-c3ccccc3O)c2C1c1ccc(OCc2ccccc2)cc1 (centres undefined)	11.6µM*	x	14.6µM*	x	x	x
CCCCCOC(=O)CSc1ncnc2sc3c(c12)CCC(C)C3 (centres undefined)	-11.2%	x	-14.8%	x	x	x
COC(=O)c1cc2sccc2n1Cc1ccccc1	-14.7%	x	-7.0%	x	x	x
Cc1ccccc1C(=O)Nc1ccc(S(=O)(=O)NCC2CCCO2)cc1 (centres undefined)	13µM*	x	10.3µM*	5.9%	6.5	-0.8%
CCOC(=O)c1nnc(-c2ccc(C)cc2)nc1Oc1ccccc1Cl	u	5.4%	u	23.1µM*	u	23.1µM*
Cc1c(NC(=O)C(C)OC(=O)/C=C/c2ccccc2)c(=O)n(-c2ccccc2)n1C (centres undefined)	1.9%	-0.3%	0.6%	8.8%	2.0	0.5%
Cc1nc2ccccc2cc1OCc1ccccc1	16.4µM*	28.8%	11.6µM*	4.7%	23.6	-5.0%
O=C(CCn1c(=O)c2ccccc2n(Cc2cccc(F)c2)c1=O)NCc1ccc2c(c1)OCO2	-27.1%	x	-24.3%	x	x	x
COc1ccc(CNC(=O)C(=O)NCC2OCCN2S(=O)(=O)c2ccc(OC)cc2)cc1 (centres undefined)	u	x	u	0.7%	5.2	-3.8%
SMILES	TDP1 cell noCPT	ELG1 repair inh	TDP1 cell CPT	HT1080NT lethal	IL1B secr inh	HT1080 IDH1KD tx
CCOc1ccc(NC(=O)CCS(=O)(=O)c2ccc(Br)s2)cc1	14.6µM*	x	18.4µM*	x	x	x
COCCNC(=O)c1cnc2sc(N3CCCCC3)nn2c1=O	-3.8%	x	1.1%	x	x	x
Cc1cnc(C(=O)N2CCCC(C(=O)c3ccc(C(C)(C)C)cc3)C2)cn1 (centres undefined)	23.1µM*	-13.6%	u	-1.0%	24.6	0.3%
O=[N+]([O-])c1ccc(CSc2ncnc3c2ncn3[C@@H]2O[C@H](CO)[C@@H](O)[C@H]2O)cc1	13µM*	u	u	-0.4%	-24.4	-13.0%
Cc1ccc(N2C(=O)C(CN3CCCCC3)C2c2ccccc2)cc1 (centres undefined)	18.4µM*	5.2%	u	0.1%	0.7	-5.6%
CC(=O)N1c2ccc(S(=O)(=O)NCC3CCC(C(=O)NCc4ccc(C)o4)CC3)cc2CC1C (centres undefined)	-5.9%	2.9%	u	0.7%	18.4	-14.0%
CCOC(=O)C1=CCC(c2cccn2C(=O)OC(C)(C)C)N(S(=O)(=O)c2ccc(C)cc2)C1 (centres undefined)	u	x	u	-8.9%	19.2	-19.3%
CS(=O)(=O)N1CCN(c2ccccc2NC(=O)c2cc3ccccc3o2)CC1	14.6µM*	20.6µM*	-29.1%	-24.9%	-11.3	-10.2%
Cc1ccc(Nc2cc(-c3ccccc3)nc(C)n2)cc1	25.9µM*	x	u	x	x	x
COCCNC(=O)C1(C)CCN(C(=O)C2(c3ccc(Cl)cc3)CCCC2)C1 (centres undefined)	-18.3%	x	-10.7%	15.5%	27.7	15.3%
Cc1cccc(C(=O)NCC(=O)OCc2cc(=O)n3nc(C)sc3n2)c1	3.3%	x	-1.0%	x	x	x
COc1ccc2[nH]cc(CCNc3ncncc3-c3ccccc3C(F)(F)F)c2c1	u	x	16.4µM*	x	x	x
Cc1cccc2c1N(CCCOc1ccc(C(C)(C)C)cc1)C(=O)C2=O	18.4µM*	-8.9%	u	-29.8%	-1.0	-24.8%
CCOC(=O)C1C(=O)NC(C(=O)OCC)(C(=O)OCC)C1CC (centres undefined)	-4.3%	x	-1.4%	21.3%	-9.1	17.9%

Compound activity deposited in PubChem by National Center for Advancing Translational Sciences (NCATS).
